This is one part of a sample in which hits are shown more often than they occur.
G9a inh: inhibitors of human histone lysine methyltransferase G9a; Q96KQ7; G9a H3K9 monomethylation, AlphaScreen, 2 h; Potency, µM (titrated, usually from 102 µM), most hits filed as inhibitors; 350,000 tested, 8.8% active; AID 504332; note: nearly all actives have a fitted effect of over 75% in size
Target sequence (Q96KQ7 913-1193 limits assumed): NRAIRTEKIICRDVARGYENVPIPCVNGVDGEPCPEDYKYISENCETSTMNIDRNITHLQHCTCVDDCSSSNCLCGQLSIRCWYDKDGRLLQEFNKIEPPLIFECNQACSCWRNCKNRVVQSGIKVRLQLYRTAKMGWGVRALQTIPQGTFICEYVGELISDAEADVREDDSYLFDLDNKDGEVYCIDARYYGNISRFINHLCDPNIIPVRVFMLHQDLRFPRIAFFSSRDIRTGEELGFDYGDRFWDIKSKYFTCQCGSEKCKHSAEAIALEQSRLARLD
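Methyltransferase reactions run at room temperature for 2 h (20 nM enzyme, 500 nM biotin-H3K9 peptide, 20 uM SAM) after a 15 min compound preincubation; product detected by AlphaScreen beads and anti-H3K9me1 antibody.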
GRP78 ERSR act: ER stress response induction in glioma; U87-MG GRP78 promoter luciferase reporter, 16 h; Potency, µM, hits mostly activators; 420,000 tested, 0.02% active; note: series mostly up to about 76 µM; nearly all actives have a fitted effect of over 35% in size
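ERSR induction read as luciferase luminescence (Bright-Glo, 10 min at room temperature) in stably transfected human U87-MG glioma cells exposed to compounds for 16 h, using GRP78 as sensor.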
12-LOX inh: inhibitors of human 12S-lipoxygenase ALOX12; AID 1671190; 580,000 tested, 1.1% active; Potency, µM (series often up to 108 µM), usual class: inhibitors; purified 12hLO, xylenol orange hydroperoxide absorbance; P18054
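Hydroperoxide product was detected by ferrous iron/xylenol orange as the 573 to 405 nm absorbance ratio. Arachidonic acid at 40 uM (final) was turned over for 30 min at room temperature by 150 nM human 12hLO, pH 7.0 Hepes buffer, after 15 min compound preincubation.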
Sfp inh: inhibitors of Bacillus subtilis Sfp phosphopantetheinyl transferase. Q9F4F7. Biochemical Sfp PPTase activity, qHTS. 310,000 tested, 3.5% active. AID 1490. Potency, µM, actives largely listed as inhibitors;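 note: the enzyme is Sfp with the accession as filed and its product quenches rhodamine fluorescence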
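Fluorescence-quenching assay with 15 nM Sfp, 5 uM rhodamine-CoA and 12.5 uM BHQ-2-labelled ybbR peptide in pH 7.6 Hepes/MgCl2 buffer. Enzyme was pre-incubated with compound for 15 min at room temperature. Rate was taken from the 30-min fluorescence change (525/598 nm).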
VDR inh: vitamin D3 receptor (human) inhibition | Potency, µM, hits mostly inhibitors | AID 504847 | VDR-SRC2-3 peptide fluorescence polarization, 2 h | P11473 | 400,000 tested, 0.93% active
Target sequence (P11473 whole entry, looked up): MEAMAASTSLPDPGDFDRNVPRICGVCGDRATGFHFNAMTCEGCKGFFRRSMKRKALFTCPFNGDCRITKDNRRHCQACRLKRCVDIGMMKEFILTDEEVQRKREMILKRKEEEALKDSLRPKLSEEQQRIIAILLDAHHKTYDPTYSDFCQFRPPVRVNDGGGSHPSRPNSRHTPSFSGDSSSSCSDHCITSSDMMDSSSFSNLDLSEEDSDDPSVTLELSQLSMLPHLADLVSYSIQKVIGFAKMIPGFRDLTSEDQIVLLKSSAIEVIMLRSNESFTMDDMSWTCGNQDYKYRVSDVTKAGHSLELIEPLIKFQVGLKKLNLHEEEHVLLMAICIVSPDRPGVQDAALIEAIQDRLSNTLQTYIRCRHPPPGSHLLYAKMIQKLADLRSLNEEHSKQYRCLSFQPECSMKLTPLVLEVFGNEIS
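Fluorescence polarization assay measuring small-molecule disruption of VDR binding to the coregulator peptide SRC2-3. Compounds were pin-transferred (23 nl) into the reagent mix and incubated 2 h at room temperature before reading.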
A number is an active result; 0 = inactive; ? = inconclusive; - = no result given; ! = repeats disagree; [ ] = another dose, or the depositor's remark. Calls come from the whole dose curve; as a rule, active = well fitted curve in the direction sought with a large enough effect; inconclusive = small, poorly fitted or top-dose-only effect, or another doubt; inactive = no such curve, though single readings can be large; an effect the other way counts as inactive or inconclusive.

SMILES	G9a inh	GRP78 ERSR act	12-LOX inh	Sfp inh	VDR inh
COc1c(N)c2ccccc2[nH]c1=O	?	0	0	13µM	0
CCN1CCN(c2cc(C)c3cc(NC(=S)N(C)Cc4ccccc4)ccc3n2)CC1	?	0	0	0	0
O=C(NCc1ccccn1)C(=O)NCc1ccccn1	0	0	0	56µM	0
CCOC(=O)C1(NC(=O)c2cc(Br)ccc2F)CCCCC1	-	-	0	-	-
COc1ccccc1OCC(=O)Nc1ccc2oc(C)nc2c1	-	-	0	-	-
COc1ccc(S(=O)(=O)N(CCc2ccccc2)CC(=O)NC(C)C)cc1	0[2.33 µM]	0	32µM	0	0
CN1CCN(C(CNCC(O)COC2CCCc3ccccc32)c2cccs2)CC1 (stereo not drawn)	-	-	0	-	-
CCOc1ccc(CN(C)C(=O)Cn2nc(C(=O)O)c3ccccc3c2=O)cc1	-	-	0	-	-
S=c1[nH]nc(-c2ccco2)n1/N=C/c1ccc(Cl)cc1Cl	?	0	?	0	0
O=C(CNCc1ccc(F)cc1)Nc1ccc(C(=O)N2CCCCC2)cc1	10µM	0	?	?	0
COc1ccc(N2Cc3cccc(C(=O)O)c3C2=O)cc1	32µM	0	-	0	0
CCCOc1c(C(=O)OC)sc2ccc(NC(=O)c3ccccc3)cc12	-	-	0	-	-
COc1ccccc1-n1c(N)c(C(N)=O)sc1=S	0[0.0925 µM]	0	0	?	0
Oc1cc2c(cc1CN1CCN(c3ncccn3)CC1)OCO2	4µM	0	?	0	0
O=C(N/N=C\c1cccs1)c1cnccn1	-	-	0	-	-
CC(=C/c1ccccc1)/C=N/Nc1ccc(Cl)cc1	-	-	0	-	-
Cc1ccc(NC(=S)NCc2ccc3[nH]c4c(c3c2)CCCC4)cc1	44.7µM	0	?	0	0
NC(=O)CSc1nnc(-c2ccc(S(=O)(=O)N3CCCC3)cc2)o1	11µM	0	0	0	0
Nc1ccccc1-c1ccccc1N	0[0.501 µM]	0	0	0	0
O=C(O)c1cccc(Nc2nc3ccccc3nc2NS(=O)(=O)c2ccc(Br)cc2)c1	-	-	13µM	-	-
CCCc1ccc(S(=O)(=O)N2CCN(Cc3nc4ccccc4o3)CC2)cc1	-	-	0	-	-
O=C(NNC(=S)Nc1ccc(Br)cc1)c1ccc(N2CCOCC2)c([N+](=O)[O-])c1	11µM	0	?	0	0
Cc1nn(Cc2ccc(C(=O)Nc3ccccc3F)cc2)c(C)c1Cl	44.7µM	0	0	?	0
CCN1/C(=C2/OC(=S)N(C)C2=O)Sc2ccccc21	?	0	0	0	0
CN(CC1CCOCC1)C(=O)CC1C(=O)NCCN1Cc1cccc(Oc2ccccc2)c1 (stereo not drawn)	35.5µM	0	0	0	0
SMILES	G9a inh	GRP78 ERSR act	12-LOX inh	Sfp inh	VDR inh
CC1(C)Cc2c(c(N3CCCCC3)[nH]c(=S)c2C#N)CS1	0	0	0	0	0
CCOC(=O)c1c(S(=O)(=O)Nc2ccc(OC)c(Cl)c2)c(C)n(C)c1C	-	-	0	-	-
CCCCC(CC)COC(=O)CC(C(=O)OCC(CC)CCCC)S(=O)(=O)O (stereo not drawn)	-	0	?	0	25µM
COc1ccc(C(=O)NC2CCCCCC2)cc1C	-	-	0	-	-
CCOc1cc(/C=C/C(=O)OCC(=O)NCc2ccco2)cc(Cl)c1OC	50µM	0	0	-	0
NC(=O)c1c(NC(=O)CN2CCOCC2)sc2c1CCC2	25.1µM	0	0	0	0
CC(C)CNC(=O)C(=O)NN=C1CCCCCC1	0	0	0	0	0
O=C(CSc1nc2ccccc2[nH]1)N=Nc1c(O)[nH]c2ccccc12	45µM	0	0	0	?
COC(=O)c1cccc(-n2c(=O)n(Cc3ccccc3)c(=O)c3[nH]cnc32)c1C	17.8µM	0	0	0	0
Cc1cccc(NC(=O)Nc2cccs2)c1C	1µM	-	0	-	0
O[C@H]1[C@H](NCc2ccc(OC(F)(F)F)cc2)[C@H]2CO[C@H](O2)[C@@H]1N1CCC(Cc2ccccc2)CC1	-	-	0	-	-
Cc1cc(O)c(/C=N/Nc2ccccc2)c(=O)o1	?	0	?	18µM	0
CCOc1ccccc1NC(=O)C(C)Oc1ccc(-n2cnnn2)cc1 (stereo not drawn)	-	-	0	-	-
CN(CC(=O)Nc1ccc(Cl)cc1)C(=O)COc1cccc(F)c1	-	-	39.8µM	-	-
COc1ccc(NC(=O)CSc2nnc(C3CCCCC3)n2-c2ccccc2)cc1	0[2.33 µM]	0	0	0	0
CCCn1nnnc1SCC(=O)Nc1sc(C)c(C)c1C#N	0[12.7 µM]	0	-	50µM	0
COCCN(CCOC)S(=O)(=O)c1ccc(C(=O)Nc2ccc([N+](=O)[O-])cc2OC)cc1	0	0	0	45µM	0
COc1ccc(OC)c(S(=O)(=O)Nc2ccccc2CCc2nc3ccccc3n2C)c1	-	-	0	-	-
Cc1ccc(NC(/C=C/N(C)C)=C/C(=O)C(F)(F)F)c(C)c1	?	0	0	0	0
CCN(CC)CCC(=O)N1C/C(=C/c2ccccc2)C(=O)/C(=C\c2ccccc2)C1	-	0	0	-	45µM
Cc1cccc(NC(=O)CSc2nnc(Cc3ccccc3)n2-n2cccc2)c1	-	-	0	-	-
CC(=O)Nc1ccc(C)cc1S(=O)(=O)n1cc2c(=O)n(C)c(=O)n(C)c2n1	-	-	0	-	-
COc1ccc(C(=O)Cn2c(NCCCO)nc3ccccc32)cc1	-	0	0	-	-
Cc1ccc(SCC(=O)N(C)CC(=O)Nc2cccc(F)c2)cc1	0[0.501 µM]	0	0	-	0
O=C1NCCCCCCN(S(=O)(=O)c2ccccc2)[C@H]2C[C@H](c3nc(-c4cccnc4)no3)C[C@@H]12	-	-	0	-	-
SMILES	G9a inh	GRP78 ERSR act	12-LOX inh	Sfp inh	VDR inh
Cc1cc(Cl)ccc1OCC(=O)OCC(=O)Nc1ccccc1Br	-	-	0	-	-
Cc1ccc2c(c1)N(CC(=O)Nc1ccccc1C(F)(F)F)C(=O)c1cccnc1O2	0	0	0	-	0
COCCNCCCOc1ccc(Br)cc1Cl	10µM	0	?	0	0
O[C@H]1[C@H](NCC2CCCCC2)[C@H]2CO[C@H](O2)[C@@H]1N1CCC(Cc2ccccc2)CC1	-	-	0	-	-
CCN1CCN(c2cc(C)c3cc(NC(=O)c4cccs4)ccc3n2)CC1	0[12.7 µM]	0	0	0	0
Cc1cc(NC(=S)Nc2cccc3ccccc23)n[nH]1	1.12µM	0	?	0	0
CCN(CCCNC(=O)CCc1nc(-c2ccc(C)cc2)no1)c1cccc(C)c1	45µM	0	0	0	0
COc1ccc(-c2cc3c(=O)n(CCNC(=O)c4cccc(OC)c4OC)ccn3n2)cc1	-	-	0	-	-
C=CCOc1ccc(/C=C2\C(=N)N3N=C(S(=O)(=O)CC)SC3=NC2=O)cc1OC	0	0	0	0	0
COc1ccc(Cl)cc1NC(=O)c1ncoc1-c1ccco1	-	-	0	-	-
Cc1ccc2nc(NNC(=O)c3ccc4c(c3)OCCO4)sc2c1	11.2µM	0	0	?	0

Bioassay records deposited in PubChem BioAssay by National Center for Advancing Translational Sciences (NCATS).
